From PubChem BioAssay AID1347041 (National Center for Advancing Translational Sciences (NCATS), 2019)
Out of some 480,000 compounds screened, about 740 (0.15%) were called active. The sample holds actives, similar compounds and a random draw of the others, so the mix is not that of the screen. Rule as the data show it: active = activity change below about -30%; inconclusive = mostly about -25% to -30%; inactive = weaker than that.

biological target: L-lactate dehydrogenase A chain (Homo sapiens) (UniProt P00338); test: qHTS assay for inhibitors of human lactate dehydrogenase; conditions: purified LDHA, NADH/diaphorase-resazurin fluorescence; active compounds read low;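 also: values are at about 110 or 230 µM; plate controls were DMSO wells for no effect and wells without enzyme for full effect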
How it was run: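 Human LDH5 (2 nM) was incubated with 0.06 mM NADH and 0.2 mM pyruvate for 5 min at room temperature in Tris pH 7.4. Remaining NADH was coupled through diaphorase/resazurin, and resorufin fluorescence was read at 0 and 20 min.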

| SMILES | activity change |
| --- | --- |
| COc1ccc(C(=O)Nc2oc3ccc(Cl)cc3c(=O)c2-c2ccc3c(c2)OCO3)cc1 | -4.91% (inactive) |
| O=C(OCc1ncc(-c2ccccc2)o1)c1c(F)cccc1Cl | -4% (inactive) |
| CCN(c1ccccc1)c1nnc(NC(=O)Nc2ccccc2OC)s1 | -2.61% (inactive) |
| CCn1c(SCC(=O)NCC(F)(F)F)nnc1-c1ccncc1 | -0.908% (inactive) |
| CCc1nn2c(=O)cc(CN(CC)Cc3ccc(OCc4ccccc4)cc3)nc2s1 | -24.3% (inactive) |
| CC(C)Cn1nc(C(=O)NCc2ccccc2F)c2ccccc2c1=O | 8.3% (inactive) |
| O=[N+]([O-])c1cc(S(=O)(=O)Nc2ccc(Cl)cc2)ccc1N/N=C/c1ccccc1C(F)(F)F | 3.88% (inactive) |
| c1ccc(-c2nc(-c3ccc4c(c3)OCCCO4)cs2)nc1 | 5.7% (inactive) |
| O=C(NC1CCCC1)c1nc(-c2cccc3[nH]ccc23)no1 | -3.9% (inactive) |
| C=CCOc1ccc(NC(C)=O)cc1 | 8.6% (inactive) |
| O=C(Nc1ccc2c(c1)OCCCO2)c1ccccc1OCc1ccc(F)cc1 | 7.94% (inactive) |
| Cc1cc2oc(=O)cc(CN3CCCCCCC3)c2cc1C | 3.97% (inactive) |
| O=C1C2C3C=CC(C3)C2C(=O)N1c1ccc(S(=O)(=O)Nc2nccs2)cc1 (configuration not stated) | -9.54% (inactive) |
| O=C(Nc1ccc(N2CCOCC2)cc1)c1ccc2c(c1)S(=O)(=O)c1ccccc1C2=O | 0.869% (inactive) |
| COc1ccc(Nc2ccccc2)cc1 | 15% (inactive) |
| O=C(C(c1ccccc1)N1CCN(S(=O)(=O)c2cccs2)CC1)N1CCCCC1 (configuration not stated) | 1.33% (inactive) |
| CC(NC(=O)c1cc(Cl)sc1Cl)C12CC3CC(CC(C3)C1)C2 (configuration not stated) | 1.53% (inactive) |
| N=C(N)CCl | 0.754% (inactive) |
| Cc1ccc(NC(=O)C(Sc2nnnn2C2CCCC2)c2ccccc2)cc1 (configuration not stated) | 11.6% (inactive) |
| CCCn1nc(C(=O)N(C)Cc2ccc(OCC)cc2)c2ccccc2c1=O | -4.2% (inactive) |
| O=C(CSc1nnnn1C1CCCC1)N1CCCC1c1ccc2c(c1)OCCCO2 (configuration not stated) | -4.78% (inactive) |
| Fc1ccc(-n2c(Cc3ccccc3)nnc2SCc2ccc(Br)cc2)cc1 | 11.5% (inactive) |
| N#Cc1cc(NCC(=O)N2CCNC2=O)ccc1Cl | -31.1% (active) |
| Cn1c(/C(C#N)=C2/CCCCCN2)nc2ccccc21 | 1.28% (inactive) |
| O=S(=O)(c1ccc2c(c1)OCCO2)c1nc(-c2cccc(Cl)c2)oc1N1CCOCC1 | -9.35% (inactive) |
| CCC(CC)(Cc1nc2ccccc2s1)C(=O)Nc1ccc(N2CCOCC2)cc1 | 5.36% (inactive) |
| O=C(CCc1nc(-c2ccccc2)no1)N1CCc2sccc2C1c1cccs1 (configuration not stated) | 9.21% (inactive) |
